Screening results as filed in PubChem BioAssay.
A selection: hits, their analogues and other compounds. The true share with any hit is near 4.4%.
D1 PAM: Potentiators of Human D1 Dopamine Receptor: qHTS; D(1A) dopamine receptor (Homo sapiens), P21728; HEK293 TREx D1 cells, calcium flux, dopamine EC20 potentiation; potentiation, % at 10 µM; hit rate 0.036% among 360,000; AID 504651, 2011; in the data active means potentiation above about 30%; further: 0% is about no effect
TRHR PAM: qHTS for Small Molecule Agonists and Allosteric Enhancers of Human TRH Receptor: Primary Screen for Enhancers; Thyrotropin-releasing hormone receptor (Homo sapiens), P34981; TRHR cells, fluo-8 calcium fluorescence, EC20 TRH enhancement; enhancement, % at 2 µM; hit rate 0.66% among 360,000; AID 493056, 2011; in the data active means enhancement above about 30%; further: 0% is about no effect
Target sequence (P34981 whole entry, looked up): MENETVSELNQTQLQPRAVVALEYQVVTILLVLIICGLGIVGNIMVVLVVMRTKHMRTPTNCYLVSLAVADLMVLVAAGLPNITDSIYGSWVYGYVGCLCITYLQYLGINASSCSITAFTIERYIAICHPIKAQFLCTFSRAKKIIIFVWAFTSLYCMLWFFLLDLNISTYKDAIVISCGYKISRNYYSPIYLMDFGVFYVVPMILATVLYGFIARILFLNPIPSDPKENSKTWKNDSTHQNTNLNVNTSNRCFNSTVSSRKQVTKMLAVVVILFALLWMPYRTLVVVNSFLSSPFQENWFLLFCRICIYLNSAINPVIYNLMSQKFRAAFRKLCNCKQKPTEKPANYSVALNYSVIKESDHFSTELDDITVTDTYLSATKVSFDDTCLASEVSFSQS
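TRHR-expressing cells loaded with fluo-8 calcium dye were read kinetically (ex 480/em 530) during compound addition, then stimulated with an EC20 of TRH (10 nM final). Enhancement of the Gq-mediated intracellular calcium response was scored.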
D1 antagonist: Antagonist of Human D 1 Dopamine Receptor: qHTS; HEK293 TREx D1 cells, calcium flux, dopamine EC80; active compounds read low; activity change, negative = inhibition, % at 10 µM; hit rate 3.2% among 360,000; in the data active means activity change below about -30%; further: on the % scale 0 is the no-effect control and ±100 the full control effect
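Allosteric or orthosteric antagonism assessed as attenuation of the calcium response to EC80 dopamine, added 180 s after compound, in induced HEK293 Trex D1 cells loaded with no-wash calcium dye.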
USP1-UAF1 inh: Inhibitors of USP1/UAF1: Primary Screen | recombinant USP1/UAF1, Ub-Rhodamine cleavage fluorescence | Potency, µM (highest dose often 57.1 µM), without a hit: at the highest dose activity change, negative = inhibition, usual class: inhibitors | hit rate 0.23% among 390,000 | AID 743255, 2014; active means well fitted inhibition curve with a large enough effect; inconclusive means small, poorly fitted or top-dose-only effect; inactive means no such curve, though single readings can be large or run the other way; further: potency means the concentration at half of the fitted maximal effect; on the % scale 0 is the no-effect control and ±100 the full control effect; nearly all actives have a fitted effect of over 60% in size
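In this screen, compounds sit with the deubiquitinase complex (1nM) for 15 min at room temperature before Ub-Rho is added at 150nM final. Fluorescence rise is then followed for 6 reads every 60 seconds.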
TRHR ag: qHTS for Small Molecule Agonists and Allosteric Enhancers of Human TRH Receptor: Primary Screen for Agonists; Thyrotropin-releasing hormone receptor (Homo sapiens), P34981; TRHR cells, calcium flux fluo-8, FDSS agonist mode; activation, % at 2 µM; hit rate 0.18% among 360,000; further: 0% is about no effect
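Agonist-mode FDSS calcium read (Ex 480/Em 530, 1 s cycles) in 1536-well TRHR cells with fluo-8 dye, after 10-cycle baseline and 23 nL compound addition; TRH at EC20 (10 nM final) added afterwards for the enhancer phase.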
D1 ag: Allosteric Agonists of the Human D1 Dopamine Receptor: qHTS. HEK293 T-REx D1 cells, calcium flux, agonist mode. AID 504660, 2011. D(1A) dopamine receptor (Homo sapiens), P21728. hit rate 1% among 360,000. activation, % at 2 µM; further: 0% is about no effect
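Inducible HEK293 T-REx D1 cells, force-coupled to calcium signalling, were plated at 4000 cells/well with tetracycline and held overnight at 30 C. After no-wash calcium dye loading, compound-evoked calcium rise over 180 s flagged agonists.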
The depositor's hits bear a star; ? = inconclusive; . = no result given; ! = repeats disagree; [ ] = another dose, or the depositor's remark. Unless noted, no stated cut-off is given here; in the data, active means activation above about 30%; inactive means the rest.

SMILES	D1 PAM	TRHR PAM	D1 antagonist	USP1-UAF1 inh	TRHR ag	D1 ag
Cc1ccc(F)cc1CNC(=O)C1CCC(=O)N(CCc2ccccc2)C1 (configuration not stated)	1	-2	4	-10%	-1	0
O=C(NCCc1ccccc1)C1CCN(Cc2cc3ccccc3n2Cc2cccc(Cl)c2)CC1	-3	31*	-12	-22%	0	2
COC(=O)c1ccc(NC(=O)CC2C(=O)N(c3cccc(F)c3)C(=O)N2CC(C)C)cc1 (configuration not stated)	0	10	-33*	-9%	-2	10
Clc1cccc(CNc2nnnn2-c2ccccc2)c1	-11	-2	-46*	-1%	0	37*
O=C(Nc1ccc(C(=O)O)cc1)/C(=C\C=C\c1ccccc1)NC(=O)c1ccccc1Cl	-10	-2	4	-9%	1	1
CCn1c2c(c(=O)n3ncc(C(=O)Nc4ccc(F)cc4Cl)c13)CN(Cc1ccc(OC)cc1)CC2	0	-4	10	?	0	3
Cc1ccc2nc3sc(C(=O)Nc4ccc(N5CCOCC5)cc4)c(N)c3cc2c1	-8	1	-22	.	4	39*
CC(NC(=O)Cn1c(=O)oc2cc(S(=O)(=O)NCc3ccccc3)ccc21)c1ccccc1 (configuration not stated)	-5	3	5	-22%	0	4
CCCCCOc1ccccc1Cn1c(=O)oc2ccc(C)cc21	-1	-5	-48*	-16%	1	10
CCSc1nc2n(n1)C(c1ccc(Cl)cc1Cl)C(C(=O)Nc1ccccc1C)=C(C)N2 (configuration not stated)	-5	3	-34*	5%	0	0
O=C(NCc1ccccc1)c1nc(S(=O)(=O)Cc2ccccc2)ncc1Cl	-6	-10	-41*	-22%	0	0
CCCn1c2ccccc2c2cnn(CC(=O)NCCc3ccc(C)cc3)c(=O)c21	5	-1	-2	-19%[11.4 µM]	-1	1
O=C(Nc1ccc2c(c1)oc1ccccc12)c1cccnc1	-12	-21	-55*	-14%	0	3
Cc1ccc(Sc2ccc(NC(=O)CCl)cc2)c(C)c1	-7	-2	-73*	?	0	16
O=C(NC(=S)NCc1nc2ccccc2[nH]1)c1ccc(F)cc1	-6	3	-68*	-16%	-1	-1
CCCC1OC2CC3C4CCC5=CC(=O)C=CC5(C)C4C(O)CC3(C)C2(C(=O)O)O1 (configuration not stated)	-2	0	7	-23%	0	4
CCOC(=O)c1ccccc1NC(=O)CN(c1ccccc1OC)S(=O)(=O)c1ccc(C)cc1	-1	-15	-10	-13%	2	6
CCc1nn(Cc2cccc(F)c2)c(=O)c2cc3cc(C)ccc3n12	-1	-3	13	-21%	4	0
Cc1ccc2ncc3c(-c4ccccc4)nn(CC(=O)NC4CCCCC4)c3c2c1	-2	7	-4	8%	0	1
C[C@@H](NC(=O)Cn1ccc(NC(=O)OCc2ccccc2)nc1=O)c1cccc2ccccc12	-5	-9	-33*	-5%	1	3
CCOc1ccccc1NC(=O)N1CCc2cc(S(=O)(=O)N3CCC(C)CC3)ccc21	0	-1	-2	2%	1	-1
O=C(OCCOc1cccc(Cl)c1)C1CCN(S(=O)(=O)c2ccccc2)CC1	-1	6	-22	-20%	3	30*
Cc1ccccc1OCCCCn1nnc2sc3c(c2c1=O)CCC(C)C3 (configuration not stated)	-2	3	5	-27%	0	2
O=C(NN=C1C2CC3CC1CC(Cl)(C3)C2)c1cccs1	-18	2	-39*	-9%	-1	0
O=C(Nc1ccc(N2CCOCC2)cc1)Nc1ccc(Cl)c(Cl)c1	-4	-1	-31*	-10%	1	17
